Data reported in PubChem BioAssay (EPA / NIEHS).
Active and inactive are the calls of the source. The calls were made as follows: active = hit-call score of the fitted dose curve at least 0.9, where 1 is the maximum; inactive = score below 0.9.

Columns and labels:
[1] = BSK_LPS_SRB: Viability Assessment in the BioMAP Diversity Plus: LPS Assay (AID 2283079); conditions: primary human HUVEC with PBMC;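 also: total protein by sulforhodamine B absorbance as a cytotoxicity measure; measured one day after compound addition; fitted in both directions against DMSO so loss or gain of signal counts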
In short: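 Overt cytotoxicity was gauged by sulforhodamine B total-protein staining in a primary human vascular endothelial and mononuclear cell co-culture 24 h post-dosing. Activity was fitted in both directions relative to DMSO.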

[2] = read-out: Interleukin-1 alpha (IL1a), IL1A (gene 3552); assay: BSK_LPS_IL1a: BioMAP Diversity Plus: LPS Assay for Interleukin-1 alpha (IL1a) Biomarker Activity (AID 2283080); conditions: primary human HUVEC with PBMC; actives raise or lower the signal
In short: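 Measured: IL-1 alpha via ELISA at 24 h in LPS-activated human umbilical vein endothelium–PBMC co-culture. Baseline: DMSO, bidirectional fitting.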

[3] = read-out: Monocyte Chemoattractant Protein-1 (MCP1), CCL2 (gene 6347); assay: BSK_LPS_MCP1: BioMAP Diversity Plus: LPS Assay for Monocyte Chemoattractant Protein-1 (MCP1) Biomarker Activity (AID 2283081); conditions: primary human HUVEC with PBMC; actives raise or lower the signal;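 as to AC50: secreted MCP-1 protein quantified by ELISA in culture supernatant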
In short: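 LPS-stimulated HUVEC/PBMC co-culture; chemical, 24 h; MCP-1 by ELISA; bidirectional fit vs DMSO; cytotoxicity via SRB (0.1% stain, 10% TCA fix, 560 nm) in parallel wells.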

[4] = BSK_LPS_PGE2: BioMAP Diversity Plus: LPS Assay for Prostaglandin E2 (PGE2) Biomarker Activity (AID 2283082); conditions: primary human HUVEC with PBMC; actives raise or lower the signal;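 as to AC50: secreted prostaglandin E2 measured by ELISA in LPS-stimulated co-culture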
In short: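 HUVEC plus PBMC co-culture stimulated with LPS; secreted PGE2 quantified by ELISA 24 h after chemical dosing. Activity fitted bidirectionally against DMSO as negative control and baseline; parallel SRB total-protein staining served as cytotoxicity check.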

[5] = read-out: Macrophage colony-stimulating factor (MCSF), CSF1 (gene 1435); assay: BSK_LPS_MCSF: BioMAP Diversity Plus: LPS Assay for Macrophage colony-stimulating factor (MCSF) Biomarker Activity (AID 2283083); conditions: primary human HUVEC with PBMC; actives raise or lower the signal
In short: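 Compound is added to a human vascular primary co-culture of umbilical vein endothelium and blood mononuclear cells. After 24 h, M-CSF is quantified by ELISA. Signal changes are fitted in both directions against DMSO.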

[6] = read-out: Tissue Factor, F3 (gene 2152); assay: BSK_LPS_TissueFactor: BioMAP Diversity Plus: LPS Assay for Tissue Factor Biomarker Activity (AID 2283084); conditions: primary human HUVEC with PBMC; actives raise or lower the signal
In short: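 In this co-culture system of umbilical vein endothelium with PBMC, stimulated with LPS, cell-surface CD142 is detected by ELISA at 24 h. Endpoint values derive from bidirectional fitting, DMSO serving as baseline.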

[7] = read-out: Tumor necrosis factor (Homo sapiens) (UniProt P01375); assay: BSK_LPS_TNFa: BioMAP Diversity Plus: LPS Assay for Tumour Necrosis Factor alpha (TNFa) Biomarker Activity (AID 2283085); conditions: primary human HUVEC with PBMC; actives raise or lower the signal;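 as to AC50: TNFa protein level quantified by ELISA in the co-culture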
In short: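 Human umbilical vein endothelial cells co-cultured with PBMC were exposed to test chemical and TNFa measured by ELISA 24 h after dosing. Bidirectional curve fitting was done relative to DMSO as negative control and baseline.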

[8] = read-out: Vascular cell adhesion molecule 1 (VCAM1), VCAM1 (gene 7412); assay: BSK_LPS_VCAM1: BioMAP Diversity Plus: LPS Assay for Vascular cell adhesion molecule 1 (VCAM1) Biomarker Activity (AID 2283086); conditions: primary human HUVEC with PBMC; actives raise or lower the signal
In short: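 Human umbilical vein endothelial cells co-cultured with peripheral blood mononuclear cells under LPS stimulation were exposed to test chemical for 24 h. VCAM-1 levels were then measured by ELISA, with bidirectional curve fitting relative to DMSO as negative control and baseline.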

CD38, CD38 (gene 952) = assay: BSK_SAg_CD38: BioMAP Diversity Plus: SAg Assay for CD38 Biomarker Activity (AID 2283087); conditions: primary human HUVEC with PBMC; actives raise or lower the signal
In short: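 Fluorescence ELISA of cell-surface CD38 served as the read-out, with either increase or decrease fitted against DMSO controls. Cells were a human umbilical vein endothelium plus PBMC co-culture under SEB/TSST-1 stimulation, measured 24 h after dosing.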

CD40, CD40 (gene 958) = assay: BSK_SAg_CD40: BioMAP Diversity Plus: SAg Assay for CD40 Biomarker Activity (AID 2283088); conditions: primary human HUVEC with PBMC; actives raise or lower the signal
In short: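 Fluorescence ELISA read-out of CD40 from umbilical vein endothelium plus peripheral blood mononuclear cells, sampled 24 h after dosing. Values come from bidirectional curve fitting with DMSO as baseline.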

Chain of Tumor necrosis factor (Homo sapiens) (P01375 whole entry, looked up): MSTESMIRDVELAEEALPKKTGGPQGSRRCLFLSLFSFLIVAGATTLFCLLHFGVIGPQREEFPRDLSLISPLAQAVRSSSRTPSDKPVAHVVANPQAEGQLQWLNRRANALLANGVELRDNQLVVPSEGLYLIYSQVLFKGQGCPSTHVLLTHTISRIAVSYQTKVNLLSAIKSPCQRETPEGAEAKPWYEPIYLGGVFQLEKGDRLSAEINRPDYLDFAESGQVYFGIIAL

Row | Structure (SMILES) | outcome [1] | outcome [2] | outcome [3] | outcome [4] | outcome [5] | outcome [6] | outcome [7] | outcome [8] | outcome (CD38, CD38 (gene 952)) | outcome (CD40, CD40 (gene 958)) | AC50 [3] | AC50 [4] | AC50 [1] | AC50 [2] | AC50 [5] | AC50 [6] | AC50 [8] | AC50 (CD38, CD38 (gene 952)) | AC50 (CD40, CD40 (gene 958)) | AC50 [7]
1 | ClC(Cl)c1ccccc1 | inactive | inactive | inactive | inactive | inactive | inactive | inactive | inactive | inactive | inactive | – | – | – | – | – | – | – | – | – | –
2 | O=S1(=O)OCC2C(CO1)C1(Cl)C(Cl)=C(Cl)C2(Cl)C1(Cl)Cl (stereo not given) | inactive | inactive | – | inactive | inactive | inactive | inactive | inactive | inactive | inactive | 10.5 µM (active) | – | – | – | – | – | – | – | – | –
3 | c1ccc2c(c1)sc1ccccc12 | inactive | inactive | inactive | – | inactive | inactive | inactive | inactive | inactive | inactive | – | 0.596 µM (active) | – | – | – | – | – | – | – | –
4 | c1cc2c3c(cccc3c1)CC2 | inactive | inactive | inactive | inactive | inactive | inactive | inactive | inactive | inactive | inactive | – | – | – | – | – | – | – | – | – | –
5 | CC(Cl)CN(C)C (stereo not given) | inactive | inactive | inactive | inactive | inactive | inactive | inactive | inactive | inactive | inactive | – | – | – | – | – | – | – | – | – | –
6 | O=c1ssc(Cl)c1Cl | – | – | – | – | – | – | inactive | – | – | – | 6.46 µM (active) | 2.22 µM (active) | 5.34 µM (active) | 4.19 µM (active) | 4.28 µM (active) | 8.4 µM (active) | 6.59 µM (active) | 4.94 µM (active) | 5.44 µM (active) | –
7 | CCCN(CCC)c1c([N+](=O)[O-])cc(C(C)C)cc1[N+](=O)[O-] | – | – | – | inactive | – | inactive | – | – | – | – | 31.3 µM (active) | – | 31.2 µM (active) | 31.5 µM (active) | 26.2 µM (active) | – | 26.1 µM (active) | 28.6 µM (active) | 30.1 µM (active) | 35.9 µM (active)
8 | CC(C)(C)OOC(C)(C)C | inactive | inactive | inactive | inactive | inactive | inactive | inactive | inactive | inactive | inactive | – | – | – | – | – | – | – | – | – | –
9 | COP(=O)(CCC(=O)NCO)OC | inactive | inactive | inactive | inactive | inactive | inactive | inactive | inactive | inactive | inactive | – | – | – | – | – | – | – | – | – | –
10 | O=S(=O)(F)C(F)(F)C(F)(F)C(F)(F)C(F)(F)C(F)(F)C(F)(F)C(F)(F)C(F)(F)F | inactive | inactive | inactive | inactive | inactive | inactive | inactive | inactive | inactive | inactive | – | – | – | – | – | – | – | – | – | –
11 | O=C(O)C(Cl)Cl | inactive | inactive | inactive | inactive | inactive | inactive | inactive | inactive | inactive | inactive | – | – | – | – | – | – | – | – | – | –
12 | Cc1ccc(O)cc1C | inactive | inactive | inactive | – | inactive | inactive | inactive | inactive | inactive | inactive | – | 4.57 µM (active) | – | – | – | – | – | – | – | –
13 | O=P1(N(CCCl)CCCl)NCCCO1 (stereo not given) | inactive | inactive | inactive | inactive | inactive | inactive | inactive | inactive | inactive | inactive | – | – | – | – | – | – | – | – | – | –
14 | Cc1ccc(N)cc1N | inactive | inactive | inactive | inactive | inactive | inactive | inactive | inactive | inactive | inactive | – | – | – | – | – | – | – | – | – | –
15 | Nc1ccc2ccccc2c1 | inactive | inactive | inactive | inactive | inactive | inactive | inactive | inactive | inactive | inactive | – | – | – | – | – | – | – | – | – | –
16 | Nc1ccc(Cl)cc1 | inactive | inactive | inactive | inactive | inactive | inactive | inactive | inactive | inactive | inactive | – | – | – | – | – | – | – | – | – | –
17 | CCN(CC)c1ccccc1 | inactive | inactive | inactive | inactive | inactive | inactive | inactive | inactive | inactive | inactive | – | – | – | – | – | – | – | – | – | –
18 | C=CC(=O)OCC(CC)(COC(=O)C=C)COC(=O)C=C | – | – | – | inactive | – | – | inactive | – | – | – | 3.29 µM (active) | – | 2.43 µM (active) | 1.46 µM (active) | 1.91 µM (active) | 2.29 µM (active) | 2.79 µM (active) | 1.78 µM (active) | 2.12 µM (active) | –
19 | Cc1cccc(N)c1 | inactive | inactive | inactive | inactive | inactive | inactive | inactive | inactive | inactive | inactive | – | – | – | – | – | – | – | – | – | –
20 | CCOP(=S)(OCC)SCn1nnc2ccccc2c1=O | inactive | inactive | inactive | inactive | – | inactive | inactive | inactive | inactive | inactive | – | – | – | – | 20 µM (active) | – | – | – | – | –
21 | CCCCN(CCCC)SN(C)C(=O)Oc1cccc2c1OC(C)(C)C2 | – | – | – | inactive | – | inactive | – | – | – | – | 30.9 µM (active) | – | 28.4 µM (active) | 29.8 µM (active) | 30.9 µM (active) | – | 25.7 µM (active) | 31.4 µM (active) | 26.2 µM (active) | 35 µM (active)
